Inconclusive results are not listed. A call without a number means that no potency is given here. The source made the active and inactive calls. Unless noted, the call rests on the fitted dose curve; in most records, active means well fitted curve in either direction with a large enough effect (not every such curve was filed as active); inconclusive means small, poorly fitted or top-dose-only effect, or another doubt; inactive means flat fitted curve, though single readings scatter.
Columns and labels:
[1] = biological target: Lysosomal acid glucosylceramidase (Homo sapiens) (UniProt P04062); experiment: Glucocerebrosidase-p2 (AID 348; in the data active means potency below about 10 µM; further: potency means the concentration at half of the fitted maximal effect); settings: purified GBA, blue fluorogenic substrate, 40 min
Sequence of Lysosomal acid glucosylceramidase (Homo sapiens) (P04062 whole entry, looked up): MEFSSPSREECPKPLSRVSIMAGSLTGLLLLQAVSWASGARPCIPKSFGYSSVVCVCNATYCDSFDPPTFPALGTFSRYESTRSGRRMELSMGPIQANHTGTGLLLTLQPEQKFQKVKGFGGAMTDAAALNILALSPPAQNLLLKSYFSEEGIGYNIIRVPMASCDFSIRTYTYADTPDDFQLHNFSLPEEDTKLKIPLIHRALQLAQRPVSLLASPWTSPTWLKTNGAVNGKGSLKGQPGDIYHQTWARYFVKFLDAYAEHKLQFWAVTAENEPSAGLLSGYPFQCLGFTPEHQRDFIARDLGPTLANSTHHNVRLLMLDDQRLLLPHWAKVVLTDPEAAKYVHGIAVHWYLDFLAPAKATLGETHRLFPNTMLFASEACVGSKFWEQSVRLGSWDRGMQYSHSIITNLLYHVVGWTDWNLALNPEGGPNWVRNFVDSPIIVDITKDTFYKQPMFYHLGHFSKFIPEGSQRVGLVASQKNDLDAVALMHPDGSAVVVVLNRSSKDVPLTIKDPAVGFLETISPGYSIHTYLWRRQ
Procedure, shortened: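 Compounds titrated from 0.6 nM upwards against 0.2 nM enzyme in pH 5.9 citric acid/KH2PO4, taurocholate, tween-20; blue fluorogenic substrate 80 uM, 40 min room temperature, stopped and read Ex 365/Em 440 for AC50.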

[2] = AP1 Signaling Pathway (AID 357); settings: ME-180 AP-1-bla reporter, EGF-induced, beta-lactamase ratio, 5 h; series mostly up to 17.2 µM
Procedure, shortened: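 AP-1-bla ME-180 cells with beta-lactamase reporter under AP-1 response element, stimulated with EC50 EGF; compounds titrated, 5 hours at 37 degrees Celsius. CCF4 read at 460/530 nm ratio; positive and negative modulators judged by AC50.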

[3] = biological target: Cytochrome P450 1A2 (Homo sapiens) (UniProt P05177); experiment: p450-cyp1a2 (AID 410; calls by dose curve; further: potency means the concentration at half of the fitted maximal effect); settings: recombinant CYP1A2, luciferin-ME demethylation, luminescence; series mostly up to 25.6 µM
Sequence of Cytochrome P450 1A2 (Homo sapiens) (P05177 whole entry, looked up): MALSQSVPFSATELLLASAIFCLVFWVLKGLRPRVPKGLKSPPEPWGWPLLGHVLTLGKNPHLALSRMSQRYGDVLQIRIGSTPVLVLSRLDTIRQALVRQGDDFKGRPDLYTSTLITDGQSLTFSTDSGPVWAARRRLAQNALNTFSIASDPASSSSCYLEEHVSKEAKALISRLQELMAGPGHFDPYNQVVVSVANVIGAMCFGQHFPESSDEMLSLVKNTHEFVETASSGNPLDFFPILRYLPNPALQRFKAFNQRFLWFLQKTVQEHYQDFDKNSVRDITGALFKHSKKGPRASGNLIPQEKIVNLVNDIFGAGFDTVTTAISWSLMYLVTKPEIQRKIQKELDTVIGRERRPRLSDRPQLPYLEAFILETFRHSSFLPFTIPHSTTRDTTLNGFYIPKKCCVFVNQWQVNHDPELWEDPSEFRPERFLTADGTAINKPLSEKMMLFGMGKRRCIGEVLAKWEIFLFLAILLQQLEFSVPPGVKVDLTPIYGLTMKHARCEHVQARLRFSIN
Procedure, shortened: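 Inhibition was calculated relative to 57 uM furafylline (full inhibition). The reaction used human CYP1A2 at 20nM with Luciferin-ME at its Km, 100uM, driven by an NADPH-regenerating system for 60 min at room temperature.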

[4] = Stat Signaling Pathway (AID 446); settings: ME-180 SIE beta-lactamase reporter, IL-6 stimulated, 5 h; series mostly up to 17.2 µM;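 further: ME-180 cervical cancer cells given 40 pM IL-6 alongside compound; SIE-controlled beta-lactamase reporter measured as 460/530 nm FRET emission ratio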
Procedure, shortened: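 ME-180 SIE-bla cells; overnight plating; cpd + IL-6 40 pM, 5 h, 37 C; LiveBLAzer 2.5 h RT; 460/530 nm emission ratio. Normalized to 300 pM IL-6 and 125 nM JAK inhibitor controls.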

[5] = biological target: Glucocorticoid receptor (Homo sapiens) (UniProt P04150); experiment: GR-EFC Redistribution (AID 451; calls by dose curve; further: potency means the concentration at half of the fitted maximal effect); settings: CHO-K1 GR-EFC translocation, beta-gal luminescence, 2 h
Sequence of Glucocorticoid receptor (Homo sapiens) (P04150 whole entry, looked up, the tested form may be a part): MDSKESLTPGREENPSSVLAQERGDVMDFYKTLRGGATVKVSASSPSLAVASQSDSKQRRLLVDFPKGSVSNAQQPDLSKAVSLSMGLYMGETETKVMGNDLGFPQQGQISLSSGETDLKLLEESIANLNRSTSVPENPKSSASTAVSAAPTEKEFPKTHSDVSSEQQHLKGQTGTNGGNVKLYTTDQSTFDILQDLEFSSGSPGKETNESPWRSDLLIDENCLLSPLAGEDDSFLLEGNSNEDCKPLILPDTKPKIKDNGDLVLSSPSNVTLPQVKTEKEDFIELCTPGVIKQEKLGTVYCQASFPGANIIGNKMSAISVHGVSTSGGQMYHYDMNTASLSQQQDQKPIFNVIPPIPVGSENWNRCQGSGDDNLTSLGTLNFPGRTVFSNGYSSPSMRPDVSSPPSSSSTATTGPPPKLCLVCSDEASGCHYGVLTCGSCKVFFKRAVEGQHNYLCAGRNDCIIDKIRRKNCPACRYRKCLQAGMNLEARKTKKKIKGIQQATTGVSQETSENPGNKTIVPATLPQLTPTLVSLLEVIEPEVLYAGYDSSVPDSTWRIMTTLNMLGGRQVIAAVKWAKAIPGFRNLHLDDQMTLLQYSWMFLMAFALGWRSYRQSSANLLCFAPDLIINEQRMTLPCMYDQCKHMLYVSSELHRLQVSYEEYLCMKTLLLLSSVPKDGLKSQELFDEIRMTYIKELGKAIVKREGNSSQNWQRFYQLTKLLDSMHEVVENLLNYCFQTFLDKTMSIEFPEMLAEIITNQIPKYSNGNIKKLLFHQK
Procedure, shortened: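 Translocation of GR-ED fusion to nuclear EA restores b-gal, read by luminescence after 1 h room-temperature detection. Engineered CHO-K1 biosensor cells, 1,000/well, exposed 2 h at 37 C to titrations up to 46 uM final.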

[6] = biological target: Cytochrome P450 3A4 (Homo sapiens) (UniProt P08684); experiment: qHTS Assay for Activators of Cytochrome P450 3A4 (AID 885; active means well fitted curve in the direction sought with a large enough effect; an effect the other way counts as inactive or inconclusive; further: nearly all actives have a fitted effect of over 65% in size; further: potency means the concentration at half of the fitted maximal effect); settings: recombinant CYP3A4, Luciferin-PPXE luminescence, 60 min; series mostly up to 57.1 µM
Sequence of Cytochrome P450 3A4 (Homo sapiens) (P08684 whole entry, looked up): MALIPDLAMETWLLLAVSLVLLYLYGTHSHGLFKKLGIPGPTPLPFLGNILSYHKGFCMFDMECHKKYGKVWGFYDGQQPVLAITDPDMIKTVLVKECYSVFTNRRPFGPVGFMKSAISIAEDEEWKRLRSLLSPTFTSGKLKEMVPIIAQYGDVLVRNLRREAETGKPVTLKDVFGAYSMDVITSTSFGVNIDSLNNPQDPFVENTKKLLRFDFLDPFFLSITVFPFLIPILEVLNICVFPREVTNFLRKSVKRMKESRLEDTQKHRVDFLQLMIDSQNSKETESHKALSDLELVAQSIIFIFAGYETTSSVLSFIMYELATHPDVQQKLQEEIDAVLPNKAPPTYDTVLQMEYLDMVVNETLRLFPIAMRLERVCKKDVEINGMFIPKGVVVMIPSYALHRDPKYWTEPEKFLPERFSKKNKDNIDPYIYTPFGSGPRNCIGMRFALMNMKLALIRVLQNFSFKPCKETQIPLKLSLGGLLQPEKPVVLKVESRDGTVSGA
Procedure, shortened: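 20nM CYP3A4 + 25uM Luciferin-PPXE (=KM), 200mM KPO4; cpd 10 min RT; NADPH regen, 60 min RT; stop w/ detection buffer, 20 min; luminescence. Normalized to 57 uM ketoconazole.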

[7] = qHTS Assay for Lipid Storage Modulators (AID 1519; calls by dose curve); settings: Drosophila S3 cells, BODIPY lipid droplet/cell ratio, laser cytometry, cells loaded with oleic acid; for activity change, negative = inhibition: at 57.5 µM (top of the series)
Procedure, shortened: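 Cells seeded at 5,000 per well were treated with compounds over a concentration series and loaded with oleic acid (400 uM, as added). Lipid droplet fluorescence (488 nm excitation, 500-530 nm channel) was read by laser-scanning cytometry and normalized to 20 uM Triacsin C.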

[8] = Primary qHTS for small molecule stabilizers of the endoplasmic reticulum resident proteome: Secreted ER Calcium Modulated Protein (SERCaMP) assay (AID 1508630; active means well fitted curve in the direction sought with a large enough effect; an effect the other way counts as inactive or inconclusive); settings: SH-SY5Y GLuc-SERCaMP (Gaussia luciferase released on ER calcium loss) secretion, thapsigargin, luminescence; series mostly up to 38.4 µM
Procedure, shortened: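 GLuc-SERCaMP-expressing SH-SY5Y cells, pretreated 16 h with compound, are challenged with thapsigargin to empty ER calcium stores; after 4 h, coelenterazine is added directly to the medium and luminescence is imaged.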

[9] = NFAT Signaling Pathway (AID 444); settings: Jurkat NFAT-bla M1, carbachol, beta-lactamase ratio, 5 h; at 7.69 µM (top of the series);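 further: carbachol stimulus at about its EC50 of 1 µM final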
Procedure, shortened: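 Read-out: CCF4 FRET ratio (460 nm/530 nm) after 1 h RT dye loading, used for %activity and AC50 from titration series. Cells: Jurkat NFAT-β-lactamase/M1 line, treated with compound plus 1 uM carbachol for 5 h, 37 °C.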

[10] = biological target: Glucocorticoid receptor (Homo sapiens) (UniProt P04150); experiment: GR-GFP Redistribution (AID 450;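 active means compounds whose dose series gives a full or clear partial fitted curve of increased nuclear translocation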; further: potency means the concentration at half of the fitted maximal effect); settings: U2OS GR-GFP nuclear translocation, laser cytometry, 2 h
[11] = biological target: Mitogen-activated protein kinase 10 (Mus musculus) (UniProt Q61831); experiment: JNK3 AlphaScreen Assay (AID 530); settings: JNK3 lysate, c-Jun phosphorylation; series mostly up to 57.1 µM;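 further: kinase came from lysate of stimulated human HepG2 cells; signal reports phosphorylation of biotinylated GST-cJun 1-79 at Ser73 with 10 µM ATP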
Procedure, shortened: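 Room-temperature AlphaScreen kinase assay; pre-activated HepG2 lysate as JNK3 source, biotin-GST-cJun(1-79) substrate, 10 uM ATP, compound 15 min preincubation.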

[12] = biological target: 3',5'-cyclic-AMP phosphodiesterase 4B (Homo sapiens) (UniProt Q07343); experiment: qHTS Assay for Inhibitors of PDE-IV (AID 607; active means well fitted activation curve with a large enough effect in the main read-out, with a control signal flat, not every such curve was filed as active); settings: HEK293 ACTOne CNG channel cells, membrane potential fluorescence; series mostly up to 22.9 µM
Sequence of 3',5'-cyclic-AMP phosphodiesterase 4B (Homo sapiens) (Q07343 whole entry, looked up): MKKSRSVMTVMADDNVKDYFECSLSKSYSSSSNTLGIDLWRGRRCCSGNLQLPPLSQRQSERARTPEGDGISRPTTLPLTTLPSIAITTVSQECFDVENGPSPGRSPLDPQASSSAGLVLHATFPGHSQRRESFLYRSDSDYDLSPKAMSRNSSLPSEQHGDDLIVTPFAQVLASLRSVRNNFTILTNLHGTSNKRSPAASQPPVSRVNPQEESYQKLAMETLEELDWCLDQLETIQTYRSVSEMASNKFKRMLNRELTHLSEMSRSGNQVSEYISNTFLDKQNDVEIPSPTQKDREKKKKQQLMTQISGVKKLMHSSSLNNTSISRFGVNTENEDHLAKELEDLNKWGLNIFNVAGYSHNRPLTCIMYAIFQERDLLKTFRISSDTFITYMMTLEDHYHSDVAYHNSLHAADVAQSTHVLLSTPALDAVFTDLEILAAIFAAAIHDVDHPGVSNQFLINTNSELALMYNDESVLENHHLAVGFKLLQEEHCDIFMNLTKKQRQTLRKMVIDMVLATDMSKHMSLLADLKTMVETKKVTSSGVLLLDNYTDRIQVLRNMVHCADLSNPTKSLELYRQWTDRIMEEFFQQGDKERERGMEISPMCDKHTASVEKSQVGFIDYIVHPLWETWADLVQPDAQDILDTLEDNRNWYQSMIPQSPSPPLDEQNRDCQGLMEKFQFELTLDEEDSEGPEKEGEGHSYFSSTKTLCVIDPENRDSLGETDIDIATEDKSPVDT
Procedure, shortened: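 ACTOne HEK293 cells carry a modified cAMP-gated CNG channel and express endogenous PDE4; plated 1000 cells/well, compounds up to 22.9 uM final. Membrane-potential dye fluorescence (ex 535/em 590) was read; parental cells received 10 uM forskolin + 100 uM RO 20-1724.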

[13] = biological target: Cytochrome P450 3A4 (Homo sapiens) (UniProt P08684); experiment: qHTS Assay for Inhibitors and Substrates of Cytochrome P450 3A4 (AID 884; active means well fitted curve in the direction sought with a large enough effect; an effect the other way counts as inactive or inconclusive; further: nearly all actives have a fitted effect of over 50% in size; further: potency means the concentration at half of the fitted maximal effect); settings: recombinant CYP3A4, Luciferin-PPXE luminescence; series mostly up to 57.1 µM
Procedure, shortened: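 20 nM human CYP3A4 with 25 uM Luciferin-PPXE (at KM) in 200 mM KPO4, preincubated 10 min with compound; NADPH regeneration started a 60 min RT reaction. Luciferin detected by luminescence, normalized to 57 uM ketoconazole as full inhibition.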

[14] = biological target: Cytochrome P450 2D6 (Homo sapiens) (UniProt P10635); experiment: qHTS Assay for Inhibitors and Substrates of Cytochrome P450 2D6 (AID 891; active means well fitted curve in the direction sought with a large enough effect; an effect the other way counts as inactive or inconclusive; further: potency means the concentration at half of the fitted maximal effect; nearly all actives have a fitted effect of over 60% in size); settings: recombinant CYP2D6, luciferin-ME EGE luminescence; series mostly up to 57.1 µM
Sequence of Cytochrome P450 2D6 (Homo sapiens) (P10635 whole entry, looked up): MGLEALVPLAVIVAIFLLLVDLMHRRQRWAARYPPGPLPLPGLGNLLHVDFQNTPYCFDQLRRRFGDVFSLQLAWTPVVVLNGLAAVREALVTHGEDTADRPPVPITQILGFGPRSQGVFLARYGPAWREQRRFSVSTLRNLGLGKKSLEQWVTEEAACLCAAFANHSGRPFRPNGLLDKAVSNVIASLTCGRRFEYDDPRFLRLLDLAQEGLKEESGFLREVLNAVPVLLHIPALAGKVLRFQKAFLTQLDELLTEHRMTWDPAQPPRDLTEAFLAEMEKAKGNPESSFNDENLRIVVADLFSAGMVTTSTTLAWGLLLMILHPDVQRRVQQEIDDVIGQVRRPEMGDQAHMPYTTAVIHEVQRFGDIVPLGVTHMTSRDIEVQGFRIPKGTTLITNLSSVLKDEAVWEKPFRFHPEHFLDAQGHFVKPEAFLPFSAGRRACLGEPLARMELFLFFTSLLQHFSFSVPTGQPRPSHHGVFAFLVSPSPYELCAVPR
Procedure, shortened: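 Human CYP2D6 (5 nM) with 30 uM Luciferin-ME EGE (at Km) in 100 mM KPO4, compound preincubated 10 min, then NADPH regeneration system for 60 min at room temperature. Luciferin read by luminescence; normalized to 1.43 uM quinidine.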

[15] = tested on: HIV-1 nucleocapsid protein NCp7 (binding to TG oligonucleotide); experiment: HIV Nucleocapsid (AID 346; call rule not given here;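 further: potency means the concentration at half of the fitted maximal effect; potency is for inhibitors that block NC binding and lower polarization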); settings: HIV-1 NC / fluorescein-TGTGTGTG probe, fluorescence polarization
Procedure, shortened: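 Reagents dispensed (10 nM TG4xF, 100 nM HIV-1 NC), plates spun, compounds pin-transferred, then incubated 1 hr at room temperature before FP imaging. Buffer: Hepes pH 7.5, 250mM NaCl, 1uM ZnCl2, 100 uM TCEP, 5 mM 2-mercaptoethanol.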

[16] = biological target: Ubiquitin carboxyl-terminal hydrolase 1 (Homo sapiens) (UniProt O94782); experiment: Inhibitors of USP1/UAF1: Pilot qHTS (AID 504865; active means well fitted curve in the direction sought with a large enough effect; an effect the other way counts as inactive or inconclusive;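 further: rhodamine fluorescence freed from ubiquitin-rhodamine substrate followed over time; top concentration of the series differs between compounds; nearly all actives have a fitted effect of over 35% in size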); settings: purified USP1/UAF1, Ub-rhodamine cleavage fluorescence; series mostly up to 114 µM
Sequence of Ubiquitin carboxyl-terminal hydrolase 1 (Homo sapiens) (O94782 whole entry, looked up): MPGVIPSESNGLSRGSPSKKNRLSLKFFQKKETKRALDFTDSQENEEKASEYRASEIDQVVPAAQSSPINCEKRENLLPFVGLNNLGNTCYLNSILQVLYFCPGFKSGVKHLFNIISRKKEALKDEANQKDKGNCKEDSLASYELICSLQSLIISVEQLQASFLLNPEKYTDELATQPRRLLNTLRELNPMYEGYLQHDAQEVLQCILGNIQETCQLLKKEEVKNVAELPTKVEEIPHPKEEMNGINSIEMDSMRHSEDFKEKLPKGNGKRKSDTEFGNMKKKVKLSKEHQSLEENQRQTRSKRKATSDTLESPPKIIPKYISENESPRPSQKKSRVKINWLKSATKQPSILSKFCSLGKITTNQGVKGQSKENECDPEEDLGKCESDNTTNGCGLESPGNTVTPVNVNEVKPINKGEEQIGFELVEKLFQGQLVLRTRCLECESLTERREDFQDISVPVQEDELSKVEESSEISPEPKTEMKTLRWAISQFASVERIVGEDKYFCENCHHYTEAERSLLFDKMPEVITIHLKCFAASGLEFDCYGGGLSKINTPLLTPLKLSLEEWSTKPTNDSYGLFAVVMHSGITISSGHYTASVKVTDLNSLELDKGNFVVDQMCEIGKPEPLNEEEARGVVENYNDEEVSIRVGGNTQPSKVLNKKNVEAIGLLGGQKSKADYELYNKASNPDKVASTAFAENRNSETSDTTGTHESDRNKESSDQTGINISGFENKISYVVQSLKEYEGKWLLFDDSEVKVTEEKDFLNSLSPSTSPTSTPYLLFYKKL
Procedure, shortened: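 In 50mM HEPES pH 7.8 containing 0.5mM EDTA, 1mM TCEP, 0.1 mg/ml BSA and 0.01% Tween-20, 1nM USP1/UAF1 is exposed to compound for 15 min, then Ub-Rho (150nM final) is added and fluorescence is read over time.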

[17] = measured here: cell count channel max response
[18] = measured here: lipid channel max response

Structure (SMILES)	Potency [1]	outcome [2]	Potency [3]	outcome [4]	Potency [5]	Potency [6]	activity change, negative = inhibition [7]	max response [7, 17] [%]	max response [7, 18] [%]	outcome [8]	activity change, negative = inhibition [9]	Potency [10]	outcome [11]	Potency [12]	Potency [13]	Potency [14]	Potency [15]	Potency [16]
N#Cc1ccc(CN2CCCC3(CCN(C(=O)Oc4ccccc4)CC3)C2)cc1	> 11.4 µM (inactive)	inactive	inactive	inactive	> 46 µM (inactive)	inactive	1.3% (inactive)	11.6	16.3	inactive	–	–	–	–	–	–	–	–
Clc1ccccc1-c1cncnc1NCCc1cnc[nH]1	> 11.4 µM (inactive)	inactive	–	inactive	> 46 µM (inactive)	inactive	–	–	–	inactive	-21.6% (inactive)	> 46 µM (inactive)	inactive	inactive	0.501 µM (active)	3.98 µM (active)	–	–
O=C(Oc1ccccc1)N1CCC[C@@]2(CCN(Cc3ccccc3)C2)C1	–	inactive	15.8 µM (active)	inactive	> 46 µM (inactive)	inactive	–	–	–	inactive	–	–	inactive	inactive	–	–	> 20 µM (inactive)	–
O=C(Oc1ccccc1)N1CCC2(CCCN(Cc3ccccc3)C2)CC1	–	inactive	inactive	inactive	> 46 µM (inactive)	inactive	2.57% (inactive)	0.129	4.78	inactive	–	–	inactive	inactive	–	–	–	–
CC(C)NC(=O)N1CCC2(CC1)CCN(C(=O)Oc1ccccc1)CC2	–	inactive	inactive	inactive	> 46 µM (inactive)	25.1 µM (active)	2.9% (inactive)	-12.1	-6.43	inactive	–	–	inactive	–	inactive	–	–	–
CC(C)CN1CCCC2(CCN(C(=O)Oc3ccccc3)CC2)C1	> 11.4 µM (inactive)	inactive	–	inactive	> 46 µM (inactive)	inactive	–	–	–	inactive	–	–	inactive	inactive	–	–	> 20 µM (inactive)	–
O=C(O)C1=CCCN(CCOC(c2ccc(C(F)(F)F)cc2)c2ccc(C(F)(F)F)cc2)C1	–	–	–	–	> 46 µM (inactive)	inactive	–	–	–	inactive	–	> 46 µM (inactive)	–	inactive	–	–	–	inactive
CC(C)CN1CC[C@@]2(CCCN(C(=O)Oc3ccccc3)C2)C1	> 11.4 µM (inactive)	inactive	15.8 µM (active)	inactive	> 46 µM (inactive)	inactive	–	–	–	inactive	-1.09% (inactive)	–	inactive	inactive	–	6.31 µM (active)	> 20 µM (inactive)	–

Reference: PubChem BioAssay (NCATS)
